# Shown are actives, neighbours in structure and some others; about 3.3% of the full set was active somewhere.
# SMARCA2 activ: activators of SMARCA2 function; AID 652017; activation, % at 9.1 µM; MG213 cells, MMTV-luciferase reporter, dexamethasone, overnight; 370,000 compounds, 1% hits; in the data active = activation above about 7.8%;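 note: 0% = vehicle wells and 100% = reference activator wells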
# Gli-Sufu block: Gli-Sufu pathway antagonism. Sufu-KO-LIGHT fibroblasts, Gli luciferase reporter luminescence. inhibition, % at 5 µM. 340,000 compounds, 0.74% hits;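 active = inhibition above about 55%, limit read from the data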;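 note: 0% = DMSO-treated cells and 100% = wells with medium but no cells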
# esBAF inh: inhibitors of esBAF chromatin remodeling in mouse ES cells. Bmi1-luciferase knock-in reporter, 24 h; 100% = twice the neutral-well signal. reporter increase, % at 12.5 µM. 350,000 compounds, 2% hits. AID 602393; in the data active = activation above about 40%;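 note: 0% = median of the plate's neutral control wells and 100% = double that signal; a rise in the Bmi1 reporter signal indicates esBAF inhibition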
# 697 NFkB inh: lowers PMA/ionomycin-induced NF-kB signal in 697 B cells. 697 B-cell NF-kB luciferase reporter, 16 h. inhibition, % at 4 µM. 330,000 compounds, 0.33% hits. AID 435022; in the data active = inhibition above about 35%
# Jurkat NFkB inh: inhibitors of the PMA/ionomycin-induced NF-kB reporter in Jurkat cells | PMA/ionomycin-induced NF-kB luciferase reporter, luminescence | inhibition, % at 4 µM | 330,000 compounds, 0.53% hits | AID 435003; in the data active = inhibition above about 50%
# Gli antag conf: confirmation of Gli-SUFU pathway antagonists. shares compounds with Gli-Sufu block. 2,500 compounds, 40% hits. Sufu-KO-LIGHT cells, Gli luciferase reporter, luminescence. inhibition, % at 5 µM;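 active = mean inhibition at 5 µM reaching about 45%, limit read from the data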;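 note: plate controls were DMSO-treated cells for no effect and wells lacking cells for full effect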
# Gli cytotox: cytotoxicity counter-screen for Gli-SUFU antagonists | Sufu-KO-LIGHT cells cytotoxicity, ATP luminescence | shares compounds with Gli-Sufu block | 2,500 compounds, 32% hits | cytotoxicity, % at 5 µM;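 active = mean cytotoxicity at 5 µM above about 25%, limit read from the data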;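 note: cells exposed to compound overnight for roughly 16 to 18 hours; plate controls were DMSO wells with cells for no effect and medium without cells for full effect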
# Wnt3a cs: Wnt3a reporter inhibition counter-screen | AID 651995 | 2,500 compounds, 20% hits | inhibition, % at 6.25 µM | Wnt-LIGHT cells, Wnt3a-driven luciferase reporter, luminescence | shares compounds with Gli-Sufu block;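 active = mean inhibition above about 25%, limit read from the data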
# Active calls of the source: *; ? = inconclusive; / = no result given.
SMILES,SMARCA2 activ,Gli-Sufu block,esBAF inh,697 NFkB inh,Jurkat NFkB inh,Gli antag conf,Gli cytotox,Wnt3a cs
C[C@H](NC(=O)C[C@@H]1CC[C@H]2[C@@H](COC[C@@H](O)CN2C(=O)Nc2ccccc2)O1)c1ccccc1,/,/,3,/,/,/,/,/
COc1ccc(CNCC(O)(c2ccccc2)c2ccccc2)cc1OC,-8,53,/,3,12,15,14,-11
C[C@@H]1CN([C@H](C)CO)C(=O)Cc2cc(NC(=O)NC3CCCCC3)ccc2O[C@@H]1CN(C)Cc1ccc2c(c1)OCO2,/,/,-1,/,/,/,/,/
Cc1ccc2cccc(OCCCOc3ccccc3F)c2n1,-3,33,15,-23,-19,/,/,/
NS(=O)(=O)c1ccc(CCNCc2ccccc2OCc2ccc(Cl)cc2)cc1,-2,50,3,-20,21,15,9,-61
C[C@H]1CN([C@@H](C)CO)C(=O)Cc2cc(NS(C)(=O)=O)ccc2O[C@H]1CN(C)S(=O)(=O)c1ccc(Cl)cc1,/,/,0,/,/,/,/,/
O=C(O)CCSCC(=O)Nc1c(C(=O)C2CC2)oc2ccccc12,1,1,-1,7,0,/,/,/
COc1ccccc1N1CCN(c2ncc(C(=O)N3CCN(c4cccc(Cl)c4)CC3)c3ccccc23)CC1,-2,61*,/,-23,29,67*,23,24
NNC(=O)COc1ccc(F)cc1,-2,-13,/,2,10,/,/,/
O=C1CC/C=C\C[C@@H](CC(=O)N(CCO)Cc2ccccc2)C(=O)NC[C@@H](c2ccccc2)O1,0,-3,2,3,-4,/,/,/
C[C@H](CO)N1C[C@H](C)[C@@H](CN(C)C(=O)c2cccnc2)Oc2ncc(C#CCN(C)C)cc2C1=O,/,/,4,/,/,/,/,/
Cc1nnc(-c2cnn(-c3ccccc3)c2N)n1Cc1cccc(C(F)(F)F)c1,4,-1,9,-15,-6,/,/,/
Cc1ccc(S(=O)(=O)N(C)C[C@H]2Oc3ccc(NS(=O)(=O)c4ccc(Cl)cc4)cc3CC(=O)N([C@H](C)CO)C[C@H]2C)cc1,/,/,-3,/,/,/,/,/
c1ccc(COc2cccc(-c3cc4nc(NCCN5CCOCC5)ccn4n3)c2)cc1,-3,/,2,/,/,/,/,/
Cc1cc(S(=O)(=O)NCc2ccncc2)c(C)cc1Br,-3,66*,-18,0,37,62*,19,38*
C[C@@H]1CN([C@@H](C)CO)C(=O)c2cc(NC(=O)C3CCCCC3)ccc2O[C@@H](C)CCCCO[C@@H]1CN(C)C(=O)NC1CCCCC1,/,/,-3,/,/,/,/,/
COCC(=O)Nc1ccc2c(c1)C(=O)N(C)C[C@H](OC)[C@@H](C)CN(C)[C@@H](C)CO2,/,/,-6,/,/,/,/,/
COc1ccc(OCC(=O)Nc2nc3c(s2)CCCC3)cc1,1,-15,3,-7,1,/,/,/
CCC(C)N1CC(O)=C(c2nc3ccccc3[nH]2)C1=N (stereo not given),0,-29,?,-12,-24,/,/,/
Cc1cc(C)n2nc(SCC3COc4ccccc4O3)nc2n1 (stereo not given),6,99*,63*,-48,-27,-13,9,-82
O=C(N/N=C/c1ccc(OCc2ccccc2)cc1)c1ccncc1,-1,-17,28,-11,-77,/,/,/
O=C(Nc1c(C(=O)C2CC2)oc2ccccc12)c1ccc(Cl)cc1,-2,86*,/,-8,-12,15,12,-18
O=c1c(N=Nc2ccc(O)cc2)c(-c2ccccc2)[nH]n1-c1ccc([N+](=O)[O-])cc1,-1,53,-4,7,12,35,11,67*
Cn1c(=O)c2c(nc(NCc3ccc4c(c3)OCO4)n2Cc2ccc(F)cc2)n(C)c1=O,-3,54,/,-12,6,44,27*,7
CNC(C)C#Cc1c(-c2cc(OC)c(OC)c(OC)c2)noc1C (stereo not given),0,-22,-2,8,-3,/,/,/
